Measured values from PubChem BioAssay AID1159580 (chemical genetic matrix, 2015).
Values joined by “and” are separate entries in the source; they are usually repeats but may differ in a detail not shown here. Equal entries are not always repeated. Screen size: about 5,500 compounds; about 2,000 (36%) were called active. Not shown: some 18% with an inconclusive outcome. No stated cut-off is given here; in the data, active means normalized growth mostly below about 0.91 (no sharp cut-off); inconclusive means no clear call, values can overlap the other calls; inactive means mostly above about 0.92. The list shows a part of the results.

Experiment: chemical genetic growth profiling, strain panel (AID 1159580);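 further: tested at 20 µM; growth read once vehicle control cultures reached saturation at 30 °C; 1 = growth at the plate median or of vehicle wells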
Settings: S. cerevisiae deletion strains, growth OD

Measured: normalized growth

C#C[C@]1(OC(C)=O)CCC2C3CCC4=CC(=O)CC[C@@H]4C3CC[C@@]21C (some centres not stated)
inactive: locus YAL013W, strain DEP1, stronger effect = lower value 0.97 | locus YAL021C, strain ccr4, stronger effect = lower value 0.988 | locus YAL026C, strain drs2, stronger effect = lower value 0.984 | locus YAL030W, strain snc1, stronger effect = lower value 0.986 | locus YBL061C, strain skt5, stronger effect = lower value 0.981 | locus YBR009C, strain hhf1, stronger effect = lower value 0.991 | locus YBR021W, strain FUR4, stronger effect = lower value 0.98 | locus YBR023C, strain chs3, stronger effect = lower value 0.976 | locus YBR171W, strain sec66, stronger effect = lower value 0.974 | locus YBR229C, strain ROT2, stronger effect = lower value 0.953 | locus YBR231C, strain swc5, stronger effect = lower value 1.01 | locus YBR279W, strain paf1, stronger effect = lower value 0.977 | locus YCL011C, strain gbp2, stronger effect = lower value 0.985 | locus YCL016C, strain dcc1, stronger effect = lower value 0.974 | locus YCL029C, strain bik1, stronger effect = lower value 0.96 | locus YCL069W, strain vba3, stronger effect = lower value 0.973 | locus YCR088W, strain abp1, stronger effect = lower value 0.99 | locus YDL005C, strain med2, stronger effect = lower value 0.971 | locus YDL035C, strain GPR1, stronger effect = lower value 0.972 | locus YDL040C, strain nat1, stronger effect = lower value 0.985 | locus YDL074C, strain BRE1, stronger effect = lower value 0.965 | locus YDL101C, strain DUN1, stronger effect = lower value 0.97 | locus YDL134C, strain PPH21, stronger effect = lower value 0.948 | locus YDL185W, strain tfp1, stronger effect = lower value 0.976 | locus YDL192W, strain arf1, stronger effect = lower value 0.961 | locus YDR001C, strain nth1, stronger effect = lower value 0.999 | locus YDR069C, strain doa4, stronger effect = lower value 0.969 | locus YDR101C, strain arx1, stronger effect = lower value 0.977 | locus YDR137W, strain rgp1, stronger effect = lower value 0.982 | locus YDR159W, strain sac3, stronger effect = lower value 0.936 | locus YDR162C, strain NBP2, stronger effect = lower value 0.961 | locus YDR195W, strain ref2 0.978 | locus YDR297W, strain sur2, stronger effect = lower value 0.994 | locus YDR318W, strain mcm21, stronger effect = lower value 0.941 | locus YDR334W, strain swr1, stronger effect = lower value 1.02 | locus YDR335W, strain msn5, stronger effect = lower value 0.978 | locus YDR388W, stronger effect = lower value 0.966 | locus YDR392W, strain spt3, stronger effect = lower value 0.828 | locus YDR502C, strain sam2, stronger effect = lower value 0.949 | locus YEL003W, strain gim4, stronger effect = lower value 1.01 | locus YEL037C, strain rad23, stronger effect = lower value 1 | locus YEL061C, strain CIN8 (second series), stronger effect = lower value 0.991 | locus YEL061C, strain CIN8, stronger effect = lower value 0.978 | locus YER015W, strain faa2, stronger effect = lower value 0.995 | locus YER016W, strain bim1, stronger effect = lower value 0.988 | locus YER110C, stronger effect = lower value 0.97 | locus YER111C, strain swi4, stronger effect = lower value 0.985 | locus YER155C, strain BEM2 (second series), stronger effect = lower value 0.975 | locus YER155C, strain BEM2, stronger effect = lower value 0.971 | locus YER167W, strain BCK2, stronger effect = lower value 0.974 | locus YFR010W, strain ubp6, stronger effect = lower value 1 | locus YGL078C, strain dbp3, stronger effect = lower value 0.989 | locus YGL086W, strain mad1, stronger effect = lower value 0.957 | locus YGL167C, strain pmr1, stronger effect = lower value 0.993 | locus YGL173C, strain kem1, stronger effect = lower value 0.989 | locus YGL227W, strain vid30, stronger effect = lower value 0.975 | locus YGL240W, strain doc1, stronger effect = lower value 1 | locus YGL248W, strain PDE1, stronger effect = lower value 0.967 | locus YGL253W, strain hxk2, stronger effect = lower value 1.01 | locus YGR135W, strain pre9, stronger effect = lower value 0.925 | locus YGR252W, strain gcn5, stronger effect = lower value 1.07 | locus YHR013C, strain ard1, stronger effect = lower value 0.955 | locus YHR027C, strain rpn1, stronger effect = lower value 1.01 | locus YHR030C, strain SLT2, stronger effect = lower value 0.975 and 0.933 | locus YHR079C, strain IRE1 (second series), stronger effect = lower value 0.969 | locus YHR079C, strain IRE1, stronger effect = lower value 0.92 | locus YHR094C, strain hxt1, stronger effect = lower value 0.981 | locus YHR129C, strain ARP1, stronger effect = lower value 0.974 | locus YHR142W, strain chs7, stronger effect = lower value 1 | locus YHR200W, strain rpn10, stronger effect = lower value 0.963 | locus YIL066C, strain RNR3, stronger effect = lower value 0.965 | locus YIL073C, strain SPO22, stronger effect = lower value 0.926 | locus YIL125W, strain kgd1, stronger effect = lower value 0.971 | locus YIR030C, strain dcg1, stronger effect = lower value 0.961 | locus YJL092W, strain hpr5, stronger effect = lower value 1 | locus YJL095W, strain BCK1 (second series), stronger effect = lower value 0.984 | locus YJL095W, strain BCK1, stronger effect = lower value 0.926 and 0.95 | locus YJL115W, strain asf1, stronger effect = lower value 0.982 | locus YJL129C, strain trk1, stronger effect = lower value 0.975 | locus YJL134W, strain LCB3, stronger effect = lower value 0.973 | locus YJL154C, strain vps35, stronger effect = lower value 0.985 | locus YJL164C, strain tpk1, stronger effect = lower value 0.99 | locus YJL166W, strain qcr8, stronger effect = lower value 0.995 | locus YJL168C, strain set2, stronger effect = lower value 0.97 | locus YJL187C, strain SWE1 (second series), stronger effect = lower value 0.961 | locus YJR043C, strain POL32, stronger effect = lower value 1.03 | locus YJR066W, strain TOR1, stronger effect = lower value 0.903
